# Assay outcomes (PubChem BioAssay)
# The full list was thinned out, with hits kept by preference.
# Pf Dd2 inh: qHTS Primary assay for Inhibitors of Plasmodium falciparum Dd2 growth in vitro; 4.3% of 120,000 active; P. falciparum Dd2 growth, SYBR Green, 72 h; AID 1347417, 2020; Potency, µM (highest dose often 28.9 µM), without a hit: top-dose activity, negative = inhibition, actives largely listed as inhibitors; active = well fitted inhibition curve with a large enough effect;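 also: plate controls were DMSO vehicle for no effect and reference drug for full effect; nearly all actives have a fitted effect of over 65% in size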
#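 Infected erythrocytes (Dd2, 0.3% parasitemia, 2.5% hematocrit final) are added to compound in RPMI-1640/Albumax II medium, grown 72 h at 37C in low oxygen, then lysed with saponin/Triton-X containing SYBR Green and read by fluorescence.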
# An asterisk follows results filed as active; i = inactive; ! = a repeat was not active; [ ] = another dose, or the depositor's remark. Potency is read from the fitted curve at half-maximal effect.
SMILES,Pf Dd2 inh
CCNC(=O)N1CCC[C@@H](O)[C@H](NC(=O)c2ccc(OCCN3CCOCC3)cc2)C1,-17%[44.1 µM]
O=C(c1ccc(F)cc1)N1C[C@@H]2C[C@H](C1)c1ccc(NS(=O)(=O)Cc3ccccc3)c(=O)n1C2,-14%
COc1cccc(CNC(=O)CCn2c(=O)c3cccn3c3ccc(F)cc32)c1OC,-15%
COc1ccc(C(=O)N2CCC3(CC2)N(C)C(=O)CS3(=O)=O)cc1OC,12%
Cc1cccc(Nc2nc(N)nc(CN3CC[C@@](O)(C4CCC4)[C@H](C)C3)n2)c1,8.9µM*
CCN(CC)C(=O)C[C@@H]1c2nc(NC(=O)C3CCC3)sc2C[C@@H]2[C@](C)(CO)[C@H](O)CC[C@]21C,7.1µM*
Cc1noc(-c2ccccc2OC2CCN(S(C)(=O)=O)C2)n1 (stereo not drawn),1%
COCCN1CCNc2nc(COc3ccc(Oc4ccccc4)cc3)n(Cc3ccccc3)c2C1=O,-9%
CCc1cc2c(-c3ccccc3)cc(=O)oc2c2c1OCN(Cc1ccc(F)cc1)C2,3.5µM*
CCc1ccc(NC(=O)CNC(=O)Cn2c(C)cc3ccccc3c2=O)cc1,-6%
CCCCCn1c(CNC(=O)c2ccccc2)nc2ccccc21,i
C[C@@H]1CN(c2ccc3nnc(-c4ccccn4)n3n2)C[C@H](C)O1,21%[44.1 µM]
COc1ccc(C2CC(=O)c3c([nH]c(C(=O)OCc4ccccc4)c3C)C2)cc1OC (stereo not drawn),-16%
COc1ccc(NC(=O)c2cc(C3CC3)nc3c2c(C)nn3-c2ccccc2)cc1OC,13%
CCOC(=O)C1(Cc2ccccc2Cl)CCN(C(=O)c2ccsc2)CC1,-6%
COCCN1C(=O)c2ccccc2C(C(=O)Nc2ccc3c(c2)OCCO3)C12CCCC2 (stereo not drawn),-23%
CNC(=O)CCCN1C(=O)c2cccnc2Sc2ccccc21,5%
O=C(c1cccnc1)N1CC(COc2ccccc2)C2(C1)CN(c1ccccc1)C2 (stereo not drawn),-26%[44.1 µM]
COc1ccccc1-c1onc(C)c1C(=O)NCc1ccccc1C,-15%
CN(C)S(=O)(=O)c1ccc(CNC(=O)C2CCCN(CC(N)=O)C2)cc1 (stereo not drawn),-22%
CCOCC(=O)N1CCCC(c2[nH]ccc2C(=O)NC)C1 (stereo not drawn),16%
COc1cccc(C2Cn3nnc(-c4nc(-c5ccccc5OC)no4)c3CO2)c1 (stereo not drawn),-5%
Cn1cnc(S(=O)(=O)N2CCC(C(=O)NCc3ccc(F)cc3)CC2)c1,2%
O=C(c1nc(-c2ccccc2)c2ccccn12)N1CCN(c2ncccn2)CC1,-6%
CC1=C[C@@H](CNC(=O)C(C)(C)C)[C@H](C(C)C)C[C@H]1CC(=O)N1CCN(c2ccccn2)CC1,-6%
SMILES,Pf Dd2 inh
COCCN1C(=O)c2ccccc2C(C(=O)NCc2ccccc2F)C12CCCCC2 (stereo not drawn),-25%
CCCNc1cc(N2CCC(CCC(=O)NCc3ccccc3Cl)CC2)ncn1,-4%
CN(C)C[C@@H]1CN(C)C[C@H]1NS(=O)(=O)c1ccc2c(c1)CCCC2,3.2µM*
CCCn1cc(S(=O)(=O)c2cc(C)ccc2C)c(=O)c2cc(F)c(N3CCOCC3)cc21,47%
COc1cccc(C(=O)NCCC2CCN(C(=O)Nc3ccc(C)c(F)c3)CC2)c1,-29%
Cc1ccc(CCNC(=O)C2CCN(Cc3nc(-c4ccccc4C)oc3C)CC2)cc1,-12%
O=C(c1ccccc1F)N1CCC2(C1)C(=NC1CCCCC1)NC(=O)N2c1cccnc1 (stereo not drawn),13%
CCOc1ccc(CC(=O)Nc2ccc3c(c2)N(C)C(=O)c2ccccc2S3)cc1OCC,2%
Cc1cccc(NC(=O)CSc2nnc3scc(-c4ccccc4)n23)c1,i
CCOc1ccc(NC(=O)N(Cc2cn(CC)c3ccccc23)C2CCCCCC2)cc1,10µM*
O=C(CN1C(=O)CCSc2ccccc21)Nc1ccccc1F,4%
CCC(=O)NCCc1sc2nc(-c3ccc(OC)cc3)nn2c1C,-6%
COc1ccc(C(=O)N2CCC[C@H]2c2nc(-c3ccccc3Cl)no2)cc1F,i
Cc1ccc(-n2ncc(C(=O)NC3CCN(Cc4ccccc4)CC3)c2C2CCN(C(=O)OC(C)(C)C)CC2)cc1C,i
CS(=O)(=O)N(CC(=O)NCCSCc1ccccc1)c1cc(C(F)(F)F)ccc1Cl,29%
COc1ccc(-c2nc(C3CC3)nc3c2CCN(CC2CCCCC2)CC3)cc1,i
COc1ccc(C(=O)N2CCOCC3(C2)CN(c2ccccc2)C3)cc1OC,13%[44.1 µM]
c1ccc(-c2ccc3ncc(Nc4ccc5c(c4)OCCO5)n3n2)cc1,i
COc1ccc(-c2nc(C3CC(=O)N(C4CCCCC4)C3)no2)cc1 (stereo not drawn),61%
CCC1CN(Cc2cn(-c3ccccc3C)nc2-c2ccc(OC)c(F)c2)CCO1 (stereo not drawn),11µM*
NC1CC(c2cc(NCc3noc(C(F)(F)F)n3)ncn2)C1 (stereo not drawn),-9%
CCOC(=O)C1CCCN(S(=O)(=O)c2ccc3c(c2)oc(=O)n3C)C1 (stereo not drawn),-2%
CCn1c(=O)cc(SCC(=O)Nc2cc(Cl)ccc2OC)c2ccccc21,i
Cc1ccc(S(=O)(=O)c2nc(-c3ccccc3)oc2N2CCN(c3ccccc3)CC2)cc1,40%
CS(=O)(=O)NC[C@H]1Cn2c(-c3ccc(F)cc3)cnc2CO1,-4%[44.1 µM]
SMILES,Pf Dd2 inh
O=C1[C@@H]2C[C@@H](CN2C2CCC2)Oc2ccccc2N1Cc1ccc(OC(F)(F)F)cc1,6.3µM*
Cc1ccc(C)c(NC(=O)CSc2nc(-c3ccccc3)c(C#N)c(=O)[nH]2)c1,21%
COc1ccc(C(=O)N2C[C@@H](F)C[C@H]2C(=O)N2CCCCC2)c(C)c1,33%
CCc1noc(-c2cccn3c(CNC(=O)COc4ccc(F)cc4)nnc23)n1,0.71µM*
CCCc1noc(CN(C)C(C(=O)O)c2ccc(OC)c(F)c2)n1 (stereo not drawn),9%
Cc1ccc2c(c1)N(CCC(=O)NCc1ccc(F)cc1)C(=O)CO2,13%
CCc1ccc2oc(C(=O)Nc3ccccc3OC)cc(=O)c2c1,i
C[S+](=O)([O-])N1CC2(CCN(Cc3c[nH]c4ccccc34)CC2)Cc2ccccc21,11µM*
OC(CNc1nccc(-c2cccnc2)n1)COc1ccc(Cl)cc1 (stereo not drawn),14µM*
COc1ccc2[nH]cc(CCN=C(NC(=O)c3ccccc3C)Nc3nc(C)cc(C)n3)c2c1,8.9µM*
CC(C)c1nnc(NC(=O)C[C@H]2NC(=O)c3ccccc3NC2=O)s1,-23%
CC(C)NC(=O)c1nc(-c2cccc(C(F)(F)F)c2)c2cnccn12,1.8µM*
O=C(c1ccccc1)N1CCC2(C1)C(=O)N(Cc1ccccc1)c1ccccc12 (stereo not drawn),i
O=C1CCSC2(C(=O)N(Cc3ccc(F)cc3)c3ccccc32)N1c1ccc(F)c(F)c1 (stereo not drawn),-6%
CCOc1ccccc1NC(=O)N1CCCn2nc(C)cc21,i[5.79 µM]
Cc1nn(C(=O)c2c(F)cccc2F)c(C)c1S(=O)(=O)N1CCCCCC1,41%
Cn1c([C@H]2CCN(Cc3ccccc3)C2)nc2ccccc21,i
COc1ccc(S(=O)(=O)Nc2ccc(C)n(CC(=O)N(C)Cc3ccco3)c2=O)cc1,-14%
COc1cc2c(cc1OC)C(CNC(=O)C1CCCC1)N(C(=O)NC(C)C)CC2 (stereo not drawn),i
CCc1ccc(Nc2ncnc3c2cnn3-c2cc(Cl)ccc2C)cc1,10µM*
